This note sets out measurements from PubChem BioAssay AID2685 (National Center for Advancing Translational Sciences (NCATS), 2010).

SMILES strings stand for the structures. Out of some 320,000 compounds screened, about 2,100 (0.66%) were called active. Roughly 53% stayed inconclusive and do not appear here. The call rests on the fitted dose curve; in most records, active means well fitted inhibition curve with a large enough effect in the signal ratio, with a control signal flat (not every such curve was filed as active); inconclusive means small, poorly fitted or top-dose-only effect, or effect the other way, or a change in a side signal; inactive means flat fitted curve, though single readings scatter; the % refers to the signal ratio. What follows is part of a selection rich in actives, with near analogues and random picks from the rest.
Potency means the concentration at half of the fitted maximal effect.

The assay in a line: qHTS Assay for Lipid Storage Modulators in Drosophila S3 Cells.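 On cell number change: cells counted by Cell Tracker Red CMTPX staining in the red channel.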 The conditions noted are these: BODIPY lipid droplet fluorescence, 18-24 h, cells fed with added oleic acid; cell number change: measured here: cell count max response; series mostly up to 46.1 µM. The method, boiled down: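 Drosophila S3 cells loaded with oleic acid (400 uM, as added) and compounds at several concentrations; lipid droplets imaged by 488-nm laser-scanning cytometry, 500–530 nm intensity and object ratio to cell channel. Percent activity normalized to 20 uM Triacsin C.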
(In general: In qHTS, concentration-response curves come from the screen itself.)
As for `COc1cc(NC(=O)c2ccc3nsnc3c2)cc(OC)c1OC`, the Potency result was “inactive” and the cell number change is 3.44%.
Turning to `COc1ccc(NC(=O)C2CCN(S(=O)(=O)c3ccc4c(c3)NC(=O)C(C)S4)CC2)cc1` (stereo not given), the Potency entry is “inactive” and the cell number change was 2.12%.
In the case of `CCNC(=S)NCc1ccc2[nH]c(C)cc2c1`, the Potency entry is “inactive” and the cell number change was determined as 15.9%.
Take `COc1cccc(NC(=O)CCc2nnc3ccc(N4CCN(c5cccc(OC)c5)CC4)nn23)c1`: the Potency was 9.2 µM (active) and the cell number change is -24.5%.
Take `CCOC(=O)N1CCN(C(=O)CN(c2cccc(C)c2)S(=O)(=O)c2ccc(C)cc2)CC1`: the Potency is 5.8 µM (active) and the cell number change was 6.11%.
For `CCOc1ccc(-c2ccc(NS(=O)(=O)c3ccc([N+](=O)[O-])cc3)cc2)nn1`, the Potency entry is “inactive” and the cell number change is 0.33%.
For `CCOC(=O)C(NC(C)=O)(Nc1cccc(F)c1)C(F)(F)F` (stereo not given) the same measures were 4.11 µM (active) and -1.43%.
For `COc1cc(CO)cc(Br)c1OCc1cccnc1`, the Potency entry was “inactive” and the cell number change was -5.87%.
On the same counts, the results for `O=C(c1ccc(-n2cncn2)c([N+](=O)[O-])c1)N1CCN(c2cccc(Cl)c2)CC1` are “inactive” and 25.4%.
In the case of `O=C(O)CC(Cc1ccc(Br)cc1)C(=O)O` (stereo not given), the Potency entry is “inactive” and the cell number change was -24.7%.
`Cc1ccc(S(=O)(=O)CC(=O)Nc2nc(-c3ccccc3)cs2)cc1`: the Potency entry was “inactive”.
For the molecule `O=C1CCCN1CCC12CC3CC(CC(C3)C1)C2`, the Potency result is “inactive” and the cell number change was -8.85%.
Consider `O=C(OCC(=O)N1CCN(c2ccccc2)CC1)c1ccco1`, for which the Potency is 23.1 µM (active) and the cell number change turned out to be -17.5%.
`CCc1cc(C(=O)N2CCN(S(=O)(=O)c3cc(C)ccc3C)CC2)sc1C`: the Potency is 20.6 µM (active) and the cell number change is -8.23%.
Consider `COc1cc(S(=O)(=O)N2CCC(c3nc4ccccc4s3)CC2)ccc1S(=O)(=O)N1CC(C)CC(C)C1` (stereo not given), for which the Potency result is “inactive” and the cell number change was 0.159%.
For `O=C(O)c1ccccc1C(=O)N1CCN(C(=O)c2ccccc2Cl)CC1`, the Potency result was “inactive” and the cell number change is 18.7%.
Consider `Cc1ccc(C(=O)N2C3=C(CCCC3)C(=O)NC23CCCCC3)cc1`, for which the Potency entry is “inactive” and the cell number change came to 3.44%.
Regarding `COc1ccc(OC)c(N(CC(=O)NCCSCc2ccco2)S(=O)(=O)c2ccc(OC)c(OC)c2)c1`, the Potency entry was “inactive” and the cell number change amounted to -16.6%.
Regarding `COc1ccc(CC(=O)NNC(=O)c2ccco2)cc1OC`, the Potency entry is “inactive” and the cell number change was determined as -12.7%.
In the case of `CCN1C(=O)[C@H]2[C@@H](c3ccc(C)cc3)N3C(=O)N(c4ccc(C(F)(F)F)cc4)C(=O)[C@@]3(CC)[C@H]2C1=O`, the Potency entry was “inactive” and the cell number change came out at -7.19%.
On the same counts, the results for `CN(CC1CCCO1)S(=O)(=O)c1ccc(C(=O)Nc2ccc([N+](=O)[O-])cc2)cc1` (stereo not given) are 12.6 µM (active) and -17.5%.
For `COc1ccccc1OCCNC(=O)c1cc(=O)[nH]c2ccccc12` the same measures were “inactive” and 13.3%.
For `CCOc1cc(S(=O)(=O)NCc2ccccc2)ccc1Br`, the Potency result was “inactive” and the cell number change is -16.8%.
With `Cc1noc(C)c1S(=O)(=O)N(CC(=O)O)c1ccc2c(c1)OCO2`, the Potency result is “inactive”.
As for `CC(=O)N1CCN(c2nc3ccc([N+](=O)[O-])cc3s2)CC1`, the Potency entry was “inactive” and the cell number change was found to be -3.82%.
On the same counts, the results for `CCOc1ccccc1N(CC(=O)NCC1CCCO1)C(=O)CCC(=O)Nc1cc(C)on1` (stereo not given) are “inactive” and 6.09%.
On the same counts, the results for `CCOC(=O)C1=C(C)NC(=O)NC1C` (stereo not given) are 5.17 µM (active) and -10.2%.
On the same counts, the results for `CCc1ccc(OCC(=O)Nc2ccc3c(c2)COC3=O)cc1` are “inactive” and 8.42%.
With `O=C(CN1C(=O)NC2(CCCC2)C1=O)Nc1cc(Cl)ccc1Oc1ccccc1`, the Potency entry was “inactive” and the cell number change was 2.01%.
On to `CC(=O)NS(=O)(=O)c1ccccc1`, for which the Potency entry is “inactive” and the cell number change turned out to be -6.94%.
As to `CCN=C1SC(CC(=O)NC(C)c2ccccc2)C(=O)N1CC` (stereo not given), the Potency result was “inactive” and the cell number change was 8.53%.
On to `CCCNC(=O)c1cn(CC)c2cc(N3CCN(C(=O)c4ccco4)CC3)c(F)cc2c1=O`, for which the Potency was 16.4 µM (active) and the cell number change was -23.8%.
For `COc1ccc(-c2ccc(NS(=O)(=O)c3cc([N+](=O)[O-])c(C)c([N+](=O)[O-])c3)cc2)nn1` the same measures were “inactive” and -13.5%.
Consider `COc1ccc(CCNC(=O)c2ccc(=O)[nH]c2)cc1OC`, for which the Potency entry is “inactive” and the cell number change is 10.1%.
With `CCOc1ccccc1NC(=O)CCNC(=O)c1ccco1`, the Potency entry was “inactive” and the cell number change is -5.71%.
`CC1CCN(c2ccc(NC(=O)c3ccc([N+](=O)[O-])o3)cc2)CC1`: the Potency was 16.4 µM (active) and the cell number change was 0.613%.
For `CCOc1ccc(C2c3[nH]c4ccccc4c3C[C@H]3C(=O)N(C4CC4)CC(=O)N23)cc1OC` (stereo not given in full), the Potency result is “inactive” and the cell number change is 5.07%.
On the same counts, the results for `NC(=O)c1cc(C(=O)Cc2ccc(Cl)cc2)c[nH]1` are “inactive” and 23.6%.
In the case of `COc1cc(NC(=O)CCc2nnc3ccc(N4CCN(c5cccc(OC)c5)CC4)nn23)cc(OC)c1`, the Potency result was “inactive” and the cell number change is -21.5%.
On to `CC(C)c1cccc(C2=CC(=O)C[C@H](c3ccc(F)cc3)C2)c1`, for which the Potency result is “inactive” and the cell number change was -1.84%.
With `Nc1nonc1-n1nnc(C(=O)N/N=C/c2ccccc2Br)c1CN1CCCC1`, the Potency result is “inactive” and the cell number change was determined as -1.9%.
For `CCOc1ccc(C=NC23CN4CN(CN(C4)C2)C3)cc1`, the Potency result is “inactive” and the cell number change was 8.43%.
Consider `O=C(O)CCCCCCCCCC(=O)c1cccs1`, for which the Potency result is “inactive” and the cell number change was -19.9%.
Consider `CC(=O)Oc1ccc(N2C(=O)[C@@H]3[C@H](C2=O)[C@H]2c4ccccc4C=NN2[C@@H]3C(C)=O)cc1`, for which the Potency result was “inactive” and the cell number change was found to be 17.5%.
`CSc1cc(C)n(-c2ccccc2C)c(=S)c1C(C)=O`: the Potency was 29.1 µM (active) and the cell number change was 16.2%.
Consider `CC(C)n1c(N2CCN(C(=O)NCc3ccccc3)CC2)nc2ccccc21`, for which the Potency result is “inactive” and the cell number change was -4.04%.
For the molecule `COc1cc(CN2CCc3ccc(NC(=O)CCc4ccccc4OC)cc3C2)ccc1O`, the Potency result was “inactive” and the cell number change is -9.87%.
`CN(c1ccccc1)S(=O)(=O)c1cccc(NC(=O)c2ccncc2)c1`: the Potency result was “inactive” and the cell number change is 0.47%.
For `CCN(CC)C(=O)c1ccc(-c2cccs2)s1` the same measures were “inactive” and 3.13%.
Take `Cc1ccc(/C=N/NC(=O)Cc2c(F)cccc2Cl)s1`: the Potency result is “inactive” and the cell number change is 13.4%.
For `COc1cc(OC)cc(-c2c(-c3cccs3)c3cc(-c4ccc(N(C)C)nc4)ccc3n2C)c1` the same measures were “inactive” and 14.6%.
For `COC(=O)c1ccc(NC(=O)c2ccc(NS(=O)(=O)c3cccc4cccnc34)cc2)cc1` the same measures were “inactive” and -0.185%.
On the same counts, the results for `CCOC(=O)C1CCCCN1Cc1cccc(Oc2ccccc2)c1` (stereo not given) are “inactive” and -1.04%.
On to `CC(=O)c1c2c3c(cccc3n(C)c1=O)C(=O)c1ccccc1-2`, for which the Potency result was “inactive” and the cell number change was found to be -3.04%.
As for `CC(C)(C)C(=O)/C=c1\s/c(=C\c2ccc(-c3ccc([N+](=O)[O-])cc3)o2)c(=O)n1CC(=O)NC(N)=O`, the Potency is 1.03 µM (active) and the cell number change came to -31.4%.
Take `CCC(=O)Nc1ccc(Oc2ccc3c(c2)C(=O)NC3=O)cc1`: the Potency entry was “inactive” and the cell number change is -7.29%.
Regarding `Cc1ccnc(NC(=O)c2ccc(Cl)s2)c1`, the Potency result is “inactive”.
`Cc1ccc(C(=O)C2=C(O)C(=O)N(Cc3cccnc3)C2c2ccc(Cl)cc2)o1` (stereo not given): the Potency result is “inactive” and the cell number change is 10.8%.
In the case of `CCCN=CC1=C(O)CC(c2ccccc2)CC1=O` (stereo not given), the Potency entry is “inactive” and the cell number change was 5.05%.
